For 12 compounds, growth results are on record in PubChem BioAssay (NCI).

Test systems include SR leukemia; RPMI-8226 leukemia; OVCAR-8 ovarian; OVCAR-5 ovarian; OVCAR-4 ovarian; SK-OV-3 ovarian; IGROV1 ovarian; OVCAR-3 ovarian; HS 578T breast; NCI/ADR-RES ovarian.
Assay in all cases: NCI-60 one-dose screen, 48 h (100 = growth as untreated, 0 = no growth, -100 = all killed)
Holding throughout (conditions): 10 µM unless noted

The panel holds about 83,000 compounds, 20% with a hit somewhere; the sample as a whole holds those more often.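 Compound tested at a single concentration for 48 hours in 96-well plates; a percent growth value below 10 was scored as active.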 Values without a mark were called inactive. Activity calls are given as the source filed them.

With `O=C(CBr)OCc1ccc([N+](=O)[O-])o1`, the growth was 88.1% in the assay with SR leukemia; 86.3% in the assay with RPMI-8226 leukemia; 96.9% in the assay with OVCAR-8 ovarian; 101% in the assay with OVCAR-5 ovarian; 77.9% with OVCAR-4 ovarian; 105% with SK-OV-3 ovarian. The growth was 10.5% in the assay with IGROV1 ovarian, 104% with OVCAR-3 ovarian, 106% with HS 578T breast and 101% in the assay on NCI/ADR-RES ovarian.
Regarding `COc1ccc(/C=C(/C(=O)N2CCN(c3ccc(C)cc3)CC2)c2cc(OC)c(OC)c(OC)c2)cc1N`, the growth was 11.3% in the assay on SR leukemia; 12.8% in the assay with RPMI-8226 leukemia; 21.6% in the assay on OVCAR-8 ovarian; 27.1% with OVCAR-5 ovarian; 43.9% in the assay on OVCAR-4 ovarian; 26.2% in the assay with SK-OV-3 ovarian. Besides, the growth in the assay with IGROV1 ovarian was 24.7%; in the assay with OVCAR-3 ovarian, -27.8% (active); in the assay on HS 578T breast it was 32.6%; with NCI/ADR-RES ovarian, 13.7%.
As for `O=C(NCCNCCO)c1cc([N+](=O)[O-])cc([N+](=O)[O-])c1O`, the growth was 99.8% in the assay on SR leukemia; 96.7% in the assay with RPMI-8226 leukemia; 101% in the assay on OVCAR-8 ovarian; 108% in the assay on OVCAR-5 ovarian; 108% in the assay with OVCAR-4 ovarian; 111% in the assay on SK-OV-3 ovarian. Further, the growth was 107% in the assay with IGROV1 ovarian, 110% in the assay with OVCAR-3 ovarian, 109% in the assay on HS 578T breast and 107% with NCI/ADR-RES ovarian.
As to `CCCC(C)c1cc(Cc2cc(Cl)cc(Cl)c2O)c(O)c(Cc2cc(Cl)cc(Cl)c2O)c1` (stereo not given), the growth in the assay with SR leukemia was 5.98% (active); in the assay with RPMI-8226 leukemia it was -2.65% (active); with OVCAR-8 ovarian, 15%; in the assay on OVCAR-5 ovarian, 33.8%; with OVCAR-4 ovarian it was 22%; with SK-OV-3 ovarian it was 14.6%. Further, the growth was 28.1% in the assay with IGROV1 ovarian, 16.2% in the assay with OVCAR-3 ovarian, 1.09% (active) in the assay with HS 578T breast and 2.52% (active) in the assay with NCI/ADR-RES ovarian.
As for `CCOC(=O)C1=C(c2ccccc2)NC(=O)NC1CN1C(=O)c2ccccc2C1=O` (stereo not given), the growth with SR leukemia is -32.9% (active); with RPMI-8226 leukemia it was 97.9%; in the assay with OVCAR-8 ovarian it was 111%; with OVCAR-5 ovarian it was 100%; in the assay on OVCAR-4 ovarian it was 107%; with SK-OV-3 ovarian, 113%. Besides, the growth was 98.4% with IGROV1 ovarian, 111% in the assay on OVCAR-3 ovarian, 105% in the assay with HS 578T breast and 103% in the assay with NCI/ADR-RES ovarian.
On to `COC(=O)C(Cc1cnc[nH]1)N1CC(=O)N2[C@@H](c3ccccc3)SC[C@H]2C1=O` (stereo not given in full), for which the growth in the assay with SR leukemia is 106%; in the assay with RPMI-8226 leukemia it was 105%; in the assay with OVCAR-8 ovarian, 98.4%; in the assay on OVCAR-5 ovarian, 103%; in the assay on OVCAR-4 ovarian, 111%; in the assay on SK-OV-3 ovarian, 115%. Besides, the growth in the assay with IGROV1 ovarian was 116%; in the assay with OVCAR-3 ovarian it was 111%; in the assay on HS 578T breast, 106%; with NCI/ADR-RES ovarian, 107%.
As for `c1ccc2[nH]c(-c3ccc(OCCCCCOc4ccc(-c5nc6ccccc6[nH]5)cc4)cc3)nc2c1`, the growth was -22.3% (active) in the assay with SR leukemia; -79.4% (active) in the assay on RPMI-8226 leukemia; -45.6% (active) in the assay on OVCAR-8 ovarian; 16.1% in the assay on OVCAR-5 ovarian; -60.5% (active) in the assay with OVCAR-4 ovarian; 207% in the assay on SK-OV-3 ovarian. Also, the growth in the assay with IGROV1 ovarian was 38.3%; in the assay on OVCAR-3 ovarian, 20.4%; with HS 578T breast it was 4.31% (active); with NCI/ADR-RES ovarian it was -0.189% (active).
With `CC(=O)Nc1nc(C)c(C(=O)NNC(=O)Nc2ccccc2)s1`, the growth in the assay with SR leukemia was 95.9%; in the assay on RPMI-8226 leukemia, 91.7%; in the assay on OVCAR-8 ovarian, 113%; with OVCAR-5 ovarian, 108%; with OVCAR-4 ovarian, 109%; in the assay on SK-OV-3 ovarian it was 105%. Also, the growth is 141% in the assay on IGROV1 ovarian, 100% with OVCAR-3 ovarian, 102% in the assay on HS 578T breast and 98.6% in the assay with NCI/ADR-RES ovarian.
As for `COc1ccc(CN2C(=O)/C(=C\C(=O)c3ccc(OCCN4CCCCC4)cc3)c3ccccc32)cc1`, the growth with SR leukemia was -22.2% (active); in the assay on RPMI-8226 leukemia, -11.6% (active); with OVCAR-8 ovarian, 80.8%; in the assay with OVCAR-5 ovarian it was 76.3%; in the assay with OVCAR-4 ovarian it was 45.4%; in the assay on SK-OV-3 ovarian, 107%. For the same compound, the growth in the assay on IGROV1 ovarian is 68.7%; with OVCAR-3 ovarian, 44.3%; in the assay with HS 578T breast, 81.3%; in the assay with NCI/ADR-RES ovarian it was 83.3%.
As to `CSC1=Nc2c(c(C)c(-c3ccccc3)n2CCCCl)C2=NC(=O)CN12`, the growth in the assay with SR leukemia is 12.8%; in the assay on RPMI-8226 leukemia, 50.5%; in the assay with OVCAR-8 ovarian, 88.4%; in the assay with OVCAR-5 ovarian, 86.2%; in the assay with OVCAR-4 ovarian, 75.5%; in the assay on SK-OV-3 ovarian, 87.5%. The growth in the assay with IGROV1 ovarian is 47.9%; with OVCAR-3 ovarian, 85.2%; in the assay with HS 578T breast, 84.6%; in the assay with NCI/ADR-RES ovarian it was 58%.
For the compound `N=C(c1ccccc1)N(Cc1ccccc1)Cc1ccccc1`, the growth with SR leukemia was 64.8%; in the assay with RPMI-8226 leukemia, 94.4%; in the assay on OVCAR-8 ovarian, 97.9%; in the assay with OVCAR-5 ovarian, 86.3%; in the assay with OVCAR-4 ovarian, 84.9%; with SK-OV-3 ovarian, 98.1%. The growth in the assay with IGROV1 ovarian is 67%; with OVCAR-3 ovarian it was 110%; in the assay with HS 578T breast, 113%; in the assay on NCI/ADR-RES ovarian it was 99.8%.
`CC(=O)N1CCN(CCNC(=O)n2cc(-c3ccncc3)c(-c3ccc(O)c(Cl)c3)n2)CC1`: the growth with SR leukemia is 85%; with RPMI-8226 leukemia, 102%; in the assay with OVCAR-8 ovarian, 106%; in the assay on OVCAR-5 ovarian, 114%; in the assay with OVCAR-4 ovarian it was 127%; with SK-OV-3 ovarian, 104%. For the same compound, the growth is 127% with IGROV1 ovarian, 112% in the assay on OVCAR-3 ovarian, 139% in the assay with HS 578T breast and 107% with NCI/ADR-RES ovarian.
